Bioassay records (PubChem)
Shown are actives, neighbours in structure and some others; about 0.68% of the full set was active somewhere.
AMA1-RON2 inh – disrupts binding of P. falciparum AMA1 to RON2; hit rate 0.2% among 360,000; AlphaScreen AMA1-biotinylated RON2 peptide binding; Potency, µM (doses to about 58.2 µM), inactives show at the top dose activity change, negative = inhibition, usual class: inhibitors;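 further: 0% = vehicle wells and -100% = peptide control; nearly all actives have a fitted effect of over 45% in size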
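AMA1 (3D7) with his tag at 25 nM final met compounds first, then biotinylated RON2 peptide at 25 nM; detection used donor plus acceptor beads, 10 µg/mL apiece, read by AlphaScreen after 30 min at room temperature.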
LmPK inhibitor – blocks Leishmania mexicana pyruvate kinase activity | Q27686 | purified LmPK, Kinase-Glo ATP luminescence, 1 h | Potency, µM (doses to about 57.5 µM), for the others: top-dose activity change, negative = inhibition, hits mostly inhibitors | hit rate 0.37% among 290,000 | AID 1721
Target sequence (Q27686 whole entry, looked up): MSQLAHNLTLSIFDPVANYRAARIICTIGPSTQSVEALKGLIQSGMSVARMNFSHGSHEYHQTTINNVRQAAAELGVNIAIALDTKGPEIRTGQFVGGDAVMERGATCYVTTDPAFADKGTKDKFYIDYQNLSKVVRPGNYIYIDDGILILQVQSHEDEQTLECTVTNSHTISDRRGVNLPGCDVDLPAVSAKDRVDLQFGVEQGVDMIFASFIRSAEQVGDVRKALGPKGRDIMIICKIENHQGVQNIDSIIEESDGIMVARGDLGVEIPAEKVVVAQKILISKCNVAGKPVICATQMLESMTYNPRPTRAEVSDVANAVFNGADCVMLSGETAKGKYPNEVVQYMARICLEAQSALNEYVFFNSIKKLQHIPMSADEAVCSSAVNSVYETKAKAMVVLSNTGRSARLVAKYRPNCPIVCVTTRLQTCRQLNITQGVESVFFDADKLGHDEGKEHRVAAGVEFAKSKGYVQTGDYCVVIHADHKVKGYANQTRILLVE
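qHTS format; LmPK 0.1 nM; substrates PEP 0.5 mM and ADP 0.1 mM. One-hour room-temperature incubation, then coupled luciferase luminescence; 0.5 nM enzyme wells mark activation.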
Tb PYK inh – inhibitors of Trypanosoma brucei pyruvate kinase | AID 624173 | hit rate 0.12% among 410,000 | Q57TT1 | TbPYK enzyme, Kinase-Glo Plus ATP luminescence, 45 min | Potency, µM (top dose mostly 76.8 µM), inactives show at the highest dose activity, negative = inhibition, hits mostly inhibitors; further: nearly all actives have a fitted effect of over 50% in size
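Assay buffer: 50 mM TEA pH 7.2, 100 mM KCl, 10 mM MgCl2, 0.05% BSA, 0.01% Tween-20. Pyruvate kinase from T. brucei plus substrate met compound, then ADP (130 uM final). Luminescence was read post 45 min RT.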
RE007 growth inh – less growth of the S. pombe RE007 Vpr strain; S. pombe RE007 Vpr strain, BacTiter-Glo ATP luminescence, 24 h; hit rate 0.21% among 360,000; Potency, µM (series often up to 92.2 µM), without a hit: at the top dose activity change, negative = less growth, actives largely listed as inhibitors; AID 651644; active means well fitted falling curve with a large enough effect; inconclusive means small, poorly fitted or top-dose-only effect; inactive means no such curve, though single readings can be large or run the other way; further: nearly all actives have a fitted effect of over 50% in size
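Fission yeast RE007 carrying one integrated HIV-1 vpr copy, seeded at OD 0.01 in PMG+AL medium with 23 nL pinned compound. Grown 24 h at 30 degrees; viability read by BacTiter-Glo luminescence after 5 min.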
* hit, by the source's call; ? = inconclusive; · = no result given; [ ] = remark or other dose. Unless noted, the call rests on the fitted dose curve; in most records, active means well fitted curve in the direction sought with a large enough effect; inconclusive means small, poorly fitted or top-dose-only effect, or another doubt; inactive means no such curve, though single readings can be large; an effect the other way counts as inactive or inconclusive. Unless noted, on the % scale 0 is the no-effect control and ±100 the full control effect; potency means the concentration at half of the fitted maximal effect.

SMILES	AMA1-RON2 inh	LmPK inhibitor	Tb PYK inh	RE007 growth inh
CCSC1(SCC)N=C(N)C2(C#N)C(c3ccccc3)NC(C)=C(C)C12C#N (stereo not given)	-3.7%	2.2%	-2.6%	56.2µM*
O=C(Nc1ccccc1)Nc1ccc(C(=O)N2CCCC2)cc1	23.7%	15.8µM*	?	-57.3%
COc1ccc2c(c1)Sc1ccccc1N2	15.8µM*	-14.0%	-10.3%	?
CCN1CCN(CCn2c(=S)[nH]c3cc4c(cc3c2=O)OCO4)CC1	13.0%	2.4%	·	24.4%[3.69 µM]
O=C1CC(N2CCN(c3ccc(F)cc3)CC2)C(=O)N1c1ccc(F)cc1 (stereo not given)	-7.0%	-3.9%	0.3%	-2.1%
Cc1ccc(N=Nc2ccc(O)c3ncccc23)cc1	-2.4%	-3.4%	-12.9%	1.3%
Cc1ccc(C(=O)OCn2ncc(Cl)c(Cl)c2=O)cc1	20.7%	6.1%	14.2%	50.1µM*
COc1ccc(C(C#N)=C2C=CC(=NO)C=C2)cc1	15.8µM*	-4.2%	-15.1%	?
CCOC(=O)N1CCN(C2CC(=O)N(c3ccc(Cl)c(Cl)c3)C2=O)CC1 (stereo not given)	-0.4%	-1.5%	-7.2%	11.2µM*
O=C1C(C2=C(O)c3ccccc3C2=O)=Nc2ccccc21	-17.4%	17.8µM*	?	?
CCCN(CCC)C(=O)c1cc2c(=O)n3cccc(C)c3nc2n1C	·	·	2.2%	·
Cc1ccc(/C=C/C(=O)NCCc2c[nH]c3ccccc23)o1	-26.8%	-0.6%	-21.7%	7.3%
Cc1cccc2nc(COc3ccc(-c4ccccc4)cc3)cn12	·	25.1µM*	·	·
CN(Cc1cccnc1)Cc1cn(C)nc1-c1ccc(Oc2ccccc2)cc1	8.5%	3.6%	4.5%	-6.9%
C/C(=N/OC(=O)c1ccc(C)cc1)c1cccs1	0.0%	10µM*	?	?
Cc1ccc(NC2c3ccccc3C(=O)N2CCN2CCOCC2)cc1 (stereo not given)	-9.8%	3.5%	-3.6%	-10.4%
C/C(=N\OC(=O)c1ccc(C)cc1)c1sc(C)nc1C	-7.7%	?	-5.5%	29.7%
COC(=O)[C@]1(Cc2ccccc2)N[C@H](CN(C)C(=O)c2ccc(C)cc2)[C@@H]2C(=O)N(C)C(=O)[C@@H]21	0.5%	·	3.5%	1.2%
O=[N+]([O-])c1ccc(C=Nc2ccccc2)cc1	-16.4%	·	-4.0%	5.6%[18.4 µM]
N/C(=N\OC(=O)c1ccc(F)cc1)c1nonc1N	25.1%	14.1µM*	?	?
COc1cc(/C=N/N(C)c2ccccc2)ccc1O	-19.8%	1.0%	-9.6%	3.2%
Cc1cccc(/C(N)=N/OC(=O)c2ccc(Br)o2)c1	15.2%	-22.6%	-17.1%	?
O=[N+]([O-])c1cc(Cl)cc(/C=N/NC(=S)Nc2ccc(S(=O)(=O)N3CCOCC3)cc2)c1O	10µM*	-12.7%	-10.6%	0.8%
CCCCCc1cc(=O)oc2c(C(CCN(CC)CC)c3ccc(N(C)C)cc3)c(OC)cc(OC)c12 (stereo not given)	25.1µM*	4.9%	-5.0%	0.3%
CC(/C=N/N1CCN(c2ccccn2)CC1)=C\c1ccccc1	-7.5%	-2.9%	4.2%	-9.6%
SMILES	AMA1-RON2 inh	LmPK inhibitor	Tb PYK inh	RE007 growth inh
Cc1ccc2oc(-c3ccccc3)nc2c1	16.4%	15.8µM*	-6.6%	-8.5%
O=C(C=Cc1cccnc1)c1ccccc1	7.2%	·	-1.9%	44.7µM*
CCOC(=O)c1ncccc1NC(=O)CC(=O)Nc1cccnc1C(=O)OCC	14.1µM*	·	3.6%	5.5%
Cc1cc(/C(N)=N/OC(=O)c2ccccc2Cl)no1	6.4%	22.4µM*	?	-16.2%
Cc1ccc(C(=O)O/N=C(\N)c2nonc2N)cc1	3.7%	3.98µM*	?	?
CCc1n(CC(O)COCC2CC=CCC2)c2ccccc2[n+]1C (stereo not given)	-4.5%	8.0%	-7.0%	-11.3%
COc1cccc(N2CCN(C3CC(=O)N(c4ccc(Cl)c(Cl)c4)C3=O)CC2)c1 (stereo not given)	-19.8%	-3.7%	1.1%	35.5µM*
COc1ccccc1/C=C/C=N\N1CCN(Cc2ccccc2Cl)CC1	20µM*	0.8%	1.0%	-17.9%
O=C(CSCc1ccc(Cl)cc1)Nc1ccccc1C(=O)N1CCOCC1	-10.7%	2.3%	-6.5%	4.3%
Nc1nc(N)c2c(ccc3c2ccn3Cc2cccc([N+](=O)[O-])c2)n1	31.6µM*	·	0.6%	5.62µM*
COc1ccc(C(=O)Nc2cc3c(cc2N2CCCC2)n(C)c(=O)c(=O)n3C)cc1OC	·	·	-2.0%	·
Cc1ccc(/C=C/C(=O)NCc2ccc(S(N)(=O)=O)cc2)o1	3.5%	-2.0%	10µM*	-5.6%
